Data from PubChem BioAssay AID1445 (SRMLSC, 2008).
Out of some 220,000 compounds screened, about 910 (0.41%) were called active. The sample as a whole holds a higher share of actives than the screen did. Entries with a potency or affinity are not part of this list. Unmarked numbers belong to inactive results.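 Rule for the calls: active = primary inhibition above the hit cutoff, then over 50% inhibition at one or more dose response concentrations (cut at about 23% in these data, passing the limit was not always enough); inconclusive = conflicting primary data, or primary hits not chosen for dose response; inactive = low primary inhibition, or under 50% at every dose.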

biological target: Aminopeptidase N (Plasmodium falciparum (isolate 3D7)) (UniProt O96935); assay: malaria alanyl aminopeptidase activity blockers – biochemical, fluorogenic H-Leu-NHMec substrate, 1536-well (AID 1445); conditions: recombinant M1AAP, H-Leu-NHMec fluorogenic kinetic assay; at 30 µM, active compounds read high unless noted;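 note: plate controls were DMSO full reaction for no effect and no enzyme background for full effect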
Sequence (O96935 whole entry, looked up): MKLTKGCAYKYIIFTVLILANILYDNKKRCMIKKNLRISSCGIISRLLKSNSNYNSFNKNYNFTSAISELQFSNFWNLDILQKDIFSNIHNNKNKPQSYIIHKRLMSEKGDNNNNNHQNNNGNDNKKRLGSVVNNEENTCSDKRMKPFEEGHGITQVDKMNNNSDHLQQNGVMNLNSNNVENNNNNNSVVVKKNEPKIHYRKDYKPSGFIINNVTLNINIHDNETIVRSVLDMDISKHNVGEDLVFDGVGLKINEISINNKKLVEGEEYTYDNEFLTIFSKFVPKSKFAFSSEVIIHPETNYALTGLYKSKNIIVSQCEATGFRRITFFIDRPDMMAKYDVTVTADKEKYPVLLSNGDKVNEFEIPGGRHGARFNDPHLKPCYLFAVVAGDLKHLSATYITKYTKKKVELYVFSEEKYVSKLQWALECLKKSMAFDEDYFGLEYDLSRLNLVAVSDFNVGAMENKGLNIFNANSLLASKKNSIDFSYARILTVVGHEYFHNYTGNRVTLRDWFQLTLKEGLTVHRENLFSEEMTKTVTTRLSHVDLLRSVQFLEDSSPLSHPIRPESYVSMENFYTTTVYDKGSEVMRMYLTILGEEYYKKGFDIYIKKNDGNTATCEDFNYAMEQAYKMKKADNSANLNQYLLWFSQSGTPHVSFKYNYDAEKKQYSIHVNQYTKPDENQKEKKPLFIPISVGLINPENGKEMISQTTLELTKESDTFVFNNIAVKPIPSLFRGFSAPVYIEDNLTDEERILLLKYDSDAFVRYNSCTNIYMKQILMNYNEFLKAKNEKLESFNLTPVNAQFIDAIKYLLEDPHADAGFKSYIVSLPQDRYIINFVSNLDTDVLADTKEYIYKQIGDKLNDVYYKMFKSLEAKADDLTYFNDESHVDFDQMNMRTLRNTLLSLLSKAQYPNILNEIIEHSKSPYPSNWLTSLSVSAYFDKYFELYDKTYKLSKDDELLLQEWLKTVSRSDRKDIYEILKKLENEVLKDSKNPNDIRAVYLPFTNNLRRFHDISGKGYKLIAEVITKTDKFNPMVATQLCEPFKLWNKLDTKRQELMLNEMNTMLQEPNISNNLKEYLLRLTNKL

SMILES | inhibition
CC(C)CN(C(=O)COC(=O)c1ccccc1Sc1ccccc1C#N)C1CCS(=O)(=O)C1 (stereo not drawn) | -1.64%
CCC(=O)Nc1ccc(-n2nnnc2SCC(=O)NNC(=O)c2ccco2)cc1 | 4.76%
Cc1nn(-c2cc(N3CCCC3)ccc2[N+](=O)[O-])c(=O)c2ccccc12 | 8.6%
CCOC(=O)C1(CC2CCCCO2)CCN(C(=O)Nc2ccccc2CC)CC1 (stereo not drawn) | 1.45%
CCCC(=O)OCC(=O)Nc1ccc2c(c1)OCO2 | -0.89%
Nc1ccc(C(=O)OCC(=O)c2cccc([N+](=O)[O-])c2)cc1 | -2.36%
CCCc1n(CC(O)COCc2ccccc2)c2ccccc2[n+]1C (stereo not drawn) | 6.5%
CCOC(=O)c1c(-c2ccc(OC)cc2)csc1NC(=O)CSc1ccccc1 | 9.31%
COc1ccc(/C=N/NC(=O)c2[nH]c3ccc(Br)cc3c2-c2ccccc2)cc1 | 2.81%
CC(C)COC(=O)N(C)c1ccc(C(O)(C(F)(F)F)C(F)(F)F)cc1 | 11.6%
Cc1ccc(NC(=O)Nc2cccs2)cc1 | 9.98%
O=c1oc2c(CN3CCCCC3)c(O)ccc2c2c1CCCCC2 | 42.2% (active)
CCOC(=O)C1(C(F)(F)F)N=C(C(F)(F)F)Nc2cc(C)c(C)cc21 (stereo not drawn) | 1.48%
O=c1nc2n(c3ccc(Br)cc13)CCS2 | 1.45%
Cc1nc2ccccc2c(=O)n1NC(=O)C1CCCCC1 | 0.92%
Cc1ccc2cc(CN(Cc3ccco3)S(=O)(=O)c3c(C)ccc4nsnc34)c(=O)[nH]c2c1 | 8.06%
O=C(NC(=S)NC1C2CC3CC(C2)CC1C3)C12CC3CC(CC(C3)C1)C2 (stereo not drawn) | 5.47%
O=C(CSc1nnc(CCCN2C(=O)c3cccc4cccc(c34)C2=O)n1-c1ccccc1)NCCCO | 13.2%
CC(C)(C)NC(=O)Cn1nnc(-c2ccc(S(C)(=O)=O)cc2)n1 | 9.97%
Cc1ccc(S(=O)(=O)N2C(=O)/C(=C3\SC(=S)NC3=O)c3ccccc32)cc1 | 16.8%
Cc1ccc(N2C(=O)/C(=C\c3ccco3)SC2=S)cc1 | 2.77%
COc1cc(/C=C2\SC(=O)N(Cc3ccc(Cl)cc3)C2=O)cc([N+](=O)[O-])c1O | 29.4%
NS(=O)(=O)c1ccc(NC(=O)COC(=O)CCNC(=O)NC23CC4CC(CC(C4)C2)C3)cc1 | 2.67%
Cc1ccc(NC(=O)Nc2ccc(F)cc2F)c(OC(F)F)c1 | -3.74%

SMILES | inhibition
CN(C)S(=O)(=O)c1ccc(N2CCOCC2)nc1 | 8.35%
O=C(Nn1cc(C(=O)Nc2ccc(F)cc2F)c2ccccc2c1=O)c1cnccn1 | 5.45%
C/C(=N\NC(=O)c1ccc(Br)cc1)C1C(=O)c2ccccc2C1=O | 39.9%
c1ccc(SCc2nc(-c3cccnc3)no2)cc1 | 2.83%
Nc1ccc2c(c1)nc(Cc1ccccc1)n2CCO | 9.11%
Nc1nc(SCC(=O)Nc2cc(-c3ccccc3)nn2-c2ccccc2)n[nH]1 | 26.4% (active)
CCCC(=O)Nc1c(-c2cccs2)c(=O)c2ccccc2n1CC | 3.31%
O=C(O)c1ccc(/C=N/NC(=O)c2cc(-c3ccc4c5c(cccc35)CC4)n[nH]2)cc1 | 13.5%
O=C(NCc1cccs1)C1CCCN(S(=O)(=O)c2ccc3c(c2)OCO3)C1 (stereo not drawn) | 8.66%
Cc1ccnc2nc(C(=O)Nc3ccc(S(=O)(=O)N4CCCC4)cc3)nn12 | -4.02%
O=C(Cn1nnc(-c2ccc3c(c2)OCO3)n1)N1CCOCC1 | 0.39%
O=C(O)c1cccc(S(=O)(=O)Nc2ccc3oc(=O)sc3c2)c1 | 89.5%
COC(=O)CCC(=O)N1CCOCCOCCOCC1 | 3.89%
Clc1cccc(-c2ccc(CNCCCN3CCOCC3)o2)c1 | 2.45%
O=C(N/N=C(\Cc1ncc[nH]1)c1ccccc1)c1cccnc1 | 16.6%
CCCCC(CC)CNC(=O)C1CCCN(S(=O)(=O)c2cnc[nH]2)C1 (stereo not drawn) | 24.2% (active)
CC(=O)N1CCN(c2ccc([N+](=O)[O-])cc2)CC1 | 3.7%
CC1CCc2nc3ccc(S(=O)(=O)N4CCC(C(=O)N5CCCCC5)CC4)cc3c(C(=O)O)c2C1 (stereo not drawn) | 7.8%
Cc1cccc(C)c1NC(=O)CSc1nnc(-c2ccco2)c(-c2ccco2)n1 | 17.6%
CCOC(=O)C1=C(O)C(=O)N(c2ccc(S(N)(=O)=O)cc2)C1c1ccc(Br)cc1 (stereo not drawn) | 0.8%
O=C(NCc1cccs1)C1CCN(S(=O)(=O)c2cccc3cccnc23)CC1 | 45.9% (active)
Cc1cccc(C(=O)Nc2sc(C)c(-c3ccccc3)c2C#N)c1 | 3.54%
Cc1ccc(C(=O)NCC(=O)OCC(=O)c2c(N)n(C)c(=O)n(C)c2=O)s1 | 5.58%
Cc1nc2c(c3c1[nH]c1ccccc13)C(O)CC(C)(C)C2 (stereo not drawn) | 22.4%

SMILES | inhibition
CS(=O)(=O)N1CCC(C(=O)Nc2cccc(Cl)c2)CC1 | -2.4%
COc1ccc(NC(=O)Nc2ccc(OCC(=O)N3CCOCC3)cc2)cc1OC | 0.44%
O=C(O)CCCC(=O)N1N=C(c2ccccc2)CC1c1cccs1 (stereo not drawn) | -2.7%
C=CCOC(=O)c1[nH]c2c(c1C)C(=O)CC(c1ccco1)C2 (stereo not drawn) | 9.27%
CCOP(=O)(OCC)c1nc(-c2cccc3ccccc23)oc1N1CCCCC1 | 15.6%
CSc1ccccc1C(=O)C1CCCN(C(=O)c2ccc(N3CCOCC3)cc2)C1 (stereo not drawn) | 0.54%
O=C(CN1c2ccccc2Sc2ccccc21)NNC(=O)Nc1ccc(Cl)c(Cl)c1 | 0.08%
Cc1cccc(NC(=O)CSc2nc(-c3ccccc3)c(C#N)c(=O)[nH]2)c1C | 14.7%
COc1cc([N+](=O)[O-])ccc1-c1ccc(/C=N/NC(N)=O)o1 | 0.13%
CS(=O)(=O)N1CCC(C(=O)Nc2ccc(F)cc2F)CC1 | -3.46%
O=C1NC(=S)N/C1=C/c1cc([N+](=O)[O-])ccc1O | 27.2% (active)
Cc1ccnc(NS(=O)(=O)c2ccc(NC(=O)c3cncc(Br)c3)cc2)n1 | -0.33%
Cc1ccc(C2=NN(C(=O)CCC(=O)O)C(c3cccs3)C2)cc1 (stereo not drawn) | -2.92%
COc1ccc(C(C(=O)NC2CCCCC2)N(C(=O)c2sc(C)nc2C)c2ccccc2)cc1 (stereo not drawn) | -2.38%
Oc1ccc2ccccc2c1CNc1cnc2ccccc2c1 | 24.4% (active)
CCOC(CCn1c(SCC(=O)Nc2cc(C)on2)nc2ccccc2c1=O)OCC | 4.19%
CC(=O)c1ccc(NC(=O)c2ccc3nc(-c4ccco4)c(-c4ccco4)nc3c2)cc1 | 10.9%
Cc1[nH]c2ccc(OC(=O)N3CCOCC3)cc2c1C(=O)OC(C)C | 8.46%
CC(C)Oc1cccc(C(=O)C2CCCN(Cc3cnn(C(C)C)c3)C2)c1 (stereo not drawn) | 3.98%
c1cncc(Cc2cc3ccccc3[nH]2)c1 | 4.4%
Oc1ccc(N=Nc2n[nH]c(-c3ccc(Br)cc3)n2)cc1 | 14.1%
CCNS(=O)(=O)c1ccc(NC(=O)CC(C)c2ccccc2)cc1 (stereo not drawn) | 1.21%
CC12CC(NC(=O)N1CCc1ccccc1)c1ccccc1O2 (stereo not drawn) | 4.6%
COc1cc2c(cc1OC)-c1cc(Nc3ccc4c(c3)OCCO4)nc(=O)n1CC2 | 24.9% (active)

SMILES | inhibition
O=C1OC(c2cccs2)=N/C1=C/c1ccc(-c2cccc(C(=O)O)c2)o1 | 10.5%
CCC(C(=O)Nc1ccncc1)c1ccccc1 (stereo not drawn) | 2.45%
Cc1cc(C)n2nc(C(=O)NNC(=O)c3ccccc3)nc2n1 | 5.93%
CCOc1ccc(NC(=S)Nc2ccc(Br)cc2Cl)cc1 | 2.64%
Cc1ccccc1NC(=O)CSc1nnc(-c2ccoc2C)n1CCc1ccccc1 | 8.39%
Cc1ccc(CSC2=Nc3ccccc3C3=NC(CC(=O)NCc4ccco4)C(=O)N23)cc1 (stereo not drawn) | 25.5% (active)
COCc1cc(C)n(CC(=O)Nc2ccc(Cl)cc2Cl)c(=O)c1C#N | 10.9%
O=C(NC(Cc1c[nH]c2ccccc12)C(=O)O)c1ccco1 (stereo not drawn) | 27.5% (active)
COc1ccc(NC(=O)CSc2ccc(-c3cccs3)nn2)c(OC)c1 | 4.92%
CSc1nnc(-c2cc3c(s2)-c2ccccc2CC3)o1 | 18.2%
CC(=O)Nc1ccc(S(=O)(=O)N2CCC(NC(=O)C(Cc3cccn3C)NC(C)=O)CC2)cc1 (stereo not drawn) | -2.05%
COc1cc(C2c3c(-c4cc(C)cc(C)c4O)n[nH]c3C(=O)N2CCCO)cc(OC)c1OC (stereo not drawn) | 28.3% (active)
Cc1ccc(N(Cc2ccccc2F)S(C)(=O)=O)cc1C | -9.52%
COc1cc(/C=N/N=C2/NC(=O)C(CC(=O)O)S2)ccc1OCc1ccc(Cl)cc1 (stereo not drawn) | 21.8%
CC(C)CC(c1nnnn1CC1CCCO1)N1CCN(c2cccc(Cl)c2)CC1 (stereo not drawn) | 31.4% (active)
COCCCNC(=O)c1ccccc1Sc1ccc(NC(C)=O)nc1 | 2.96%
O=C(NCc1cccs1)C1CCCN(S(=O)(=O)c2ccc(Br)s2)C1 (stereo not drawn) | 18.8%
CCOC(=O)c1cc(-c2cc3ccccc3o2)nc2c1c(=O)[nH]c(=O)n2CCOC | 6.31%
O=C(O)c1ccccc1C(=O)c1ccc(Sc2ccc(Cl)cc2)c([N+](=O)[O-])c1 | 17.6%
Cc1oc2c(C)c3oc(=O)c4c(c3cc2c1C)CCCC4 | 4.09%
CC(C)Oc1ccc2c3c(c(=O)oc2c1)CCC3 | 3.02%
